Shown are actives, neighbours in structure and some others; about 1.8% of the full set was active somewhere.
PriA SSB inh = inhibitors of Klebsiella pneumoniae PriA binding to SSB C-terminal tail, primary screen, biochemical, AlphaScreen; inhibition, % at 33 µM; PriA–SSB C-terminal tail interaction (Klebsiella pneumoniae); AID 1272365, 2023; actives 0.6% (n = 430,000); AlphaScreen SSBct-PriA binding, biotinylated peptide; in the data active means inhibition mostly above about 37%, no sharp cut-off; inactive means mostly below about 20%
PrP 5UTR inh = inhibition of PrP 5' UTR reporter expression; cell-based PrP 5' UTR mRNA reporter, plate reader; inhibition, % (no concentration beside the values); actives 0.35% (n = 340,000); in the data active means inhibition above about 52%
MazEF act = activators of E. coli MazEF toxin-antitoxin RNase, primary screen, biochemical, fluorescence, uHTS; FAM/BHQ RNA-DNA oligo cleavage fluorescence, 5 h; activation, % at 20 µM; actives 0.32% (n = 350,000); in the data active means activation above about 50%
Target sequence (P0AE70 whole entry, looked up): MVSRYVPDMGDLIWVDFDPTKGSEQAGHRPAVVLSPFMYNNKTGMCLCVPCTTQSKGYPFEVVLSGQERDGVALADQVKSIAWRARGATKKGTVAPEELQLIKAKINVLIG
PfHsp40 yeast = rescue of yeast from PfHsp40 toxicity, primary screen, S. cerevisiae, ATP luminescence | actives 0.68% (n = 340,000) | AID 504582, 2011 | S. cerevisiae expressing PfHsp40, growth rescue | growth rescue, % at 12.5 µM; in the data active means growth rescue above about 28%, passing the limit was not always enough;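 further: yeast W303a lacking pdr1 and pdr3 grown in galactose medium; growth measured after three days at 30 °C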
PrPC TRFRET = inhibitors of human cell surface prion protein PrPC, primary screen, cell-based, TR-FRET; TR-FRET read-out; AID 720596, 2013; inhibition, % at 13.8 µM; actives 0.43% (n = 370,000); in the data active means inhibition above about 24%
Large screens that a line does not name were inactive; ! = a repeat was not active.

O=C(N/N=C/c1ccc(-c2cccc([N+](=O)[O-])c2)o1)c1ccc([N+](=O)[O-])cc1	PfHsp40 yeast 146 (no result: PriA SSB inh)
CN(C)c1ccc(C(C[N+](=O)[O-])c2c(N)n(C)c(=O)n(C)c2=O)c(F)c1C#N (stereo not given)	PfHsp40 yeast 140
COc1ccc(CCNc2nc3ccccc3s2)cc1OC	none (no result: PrP 5UTR inh, MazEF act, PfHsp40 yeast, PrPC TRFRET)
OCCCNc1ncnc2c1ncn2[C@H]1CN(Cc2ccc(Cl)cc2)C[C@@H](CO)O1	none (no result: PriA SSB inh, PrP 5UTR inh, MazEF act, PfHsp40 yeast)
CC12C(=O)N(c3nccs3)C(=O)C1(C)C1CCC2O1 (stereo not given)	none (no result: PrP 5UTR inh, PfHsp40 yeast)
Cc1cc(C=NNC(N)=S)c(O)c(C=NNC(N)=S)c1	PriA SSB inh 59 (no result: PrP 5UTR inh, MazEF act, PfHsp40 yeast, PrPC TRFRET)
Oc1c(Cl)cc(CN2CCCCC2)c2cccnc12	none (no result: PriA SSB inh, MazEF act, PrPC TRFRET)
CCOC(=O)[C@]12Cc3ccc(C)cc3[C@H]1N(C1CCCCC1)C(=O)c1cc(OC)ccc12	PrPC TRFRET 36 (no result: PriA SSB inh, PrP 5UTR inh, MazEF act, PfHsp40 yeast)
CCCNc1nc(C)cc(-c2cc(C(=O)Nc3ccccc3)on2)n1	PfHsp40 yeast 196
CCC(C)C(C)=NNC(=O)c1ccc(CSc2nc3ccccc3s2)cc1 (stereo not given)	none (no result: PrP 5UTR inh, MazEF act, PfHsp40 yeast, PrPC TRFRET)
NNC(=O)c1[nH]c2ccc(Br)cc2c1-c1ccccc1	none
NC(=NOC(=O)CSc1ccccc1)c1ccncc1	none (no result: PrP 5UTR inh, MazEF act, PfHsp40 yeast, PrPC TRFRET)
Cc1cc(C(=O)NN=Cc2ccc(-c3cccc(Cl)c3Cl)o2)n[nH]1	none (no result: PrP 5UTR inh, MazEF act, PfHsp40 yeast, PrPC TRFRET)
O=C(NN=Cc1ccco1)c1cnccn1	none (no result: PrP 5UTR inh, MazEF act, PfHsp40 yeast, PrPC TRFRET)
COc1ccc(C(=O)CC(=O)C(=O)Nc2ccccc2)cc1	PfHsp40 yeast 57
Oc1c(C2=NCCNC(C(F)(F)F)=C2)ccc2ccccc12	PriA SSB inh 45
CC(/C=C/c1ccco1)=NNC(=O)c1cc(Cl)ccc1O	none (no result: PrP 5UTR inh, MazEF act, PfHsp40 yeast, PrPC TRFRET)
C=CCc1cccc(/C=N/NC(=O)CCCNc2ccc(C)cc2)c1O	PfHsp40 yeast 93 (no result: PriA SSB inh)
O=[N+]([O-])c1cc(Cl)ccc1N1CCN(c2cccc(C(F)(F)F)c2)CC1	none
Cc1ccccc1Nc1n[nH]c(=S)s1	none (no result: PriA SSB inh, PrP 5UTR inh, PfHsp40 yeast)
O=[N+]([O-])c1ccccc1-c1cc(-c2cc(Cl)ccc2O)n[nH]1	PfHsp40 yeast 145
OCC1(Cc2ccccc2)CCN(Cc2cccc(F)c2F)CC1	none
O=c1oc2cc(OCc3c(F)cccc3Cl)ccc2cc1-c1ccccn1	none
O=C(Oc1ccccc1[N+](=O)[O-])c1cccnc1	none
Cc1ccsc1C=NNc1cccc(C(=O)O)c1	none (no result: PrP 5UTR inh, MazEF act, PfHsp40 yeast, PrPC TRFRET)
O=[N+]([O-])c1cc(CN2CCCC2)c2cccnc2c1O	PriA SSB inh 90.2 (no result: PrPC TRFRET)
CNC(=O)c1c(NC(=O)CS(=O)(=O)c2ccccc2)sc(C)c1C	PfHsp40 yeast 51
CCN(CC)c1ccc(C=NNC(=O)OC)c(O)c1	none (no result: PrP 5UTR inh, MazEF act, PfHsp40 yeast, PrPC TRFRET)
COc1ccc(Cn2c(NC(=O)c3ccccc3)nc(Cc3ccccc3)c2Cc2ccccc2)c(OC)c1	none (no result: PriA SSB inh, PrP 5UTR inh, MazEF act, PfHsp40 yeast)
CC(C)(C)CNC(=O)[C@]1(C)CCC[C@@]2(C)C3CC[C@@]4(C)C[C@]3(CCC21)CC4=O (stereo not given in full)	none
Nn1c(-c2ccccc2)n[nH]c1=S	none (no result: PrP 5UTR inh, MazEF act, PfHsp40 yeast, PrPC TRFRET)
Cc1cc(C)c(S(=O)(=O)Nc2cccc(/C=C/C(=O)O)c2)c(C)c1	none
CCOc1ccc(S(=O)(=O)NCCn2ncc3c(N4CCCC4)ncnc32)cc1	none (no result: PrP 5UTR inh, MazEF act, PfHsp40 yeast, PrPC TRFRET)
O=S(=O)(NCCNc1ccc(Nc2ccccn2)nn1)c1ccc(C(F)(F)F)cc1	none (no result: PrP 5UTR inh, MazEF act, PfHsp40 yeast, PrPC TRFRET)
COc1ccc(N/C=C2\CCOC2=O)cc1	none (no result: PriA SSB inh)
CCCSc1ccc([C@@H]2[C@@H]3C(=O)N(C)C(=O)[C@@H]3[C@]3(C(=O)OC)CCCN23)cc1OC	PfHsp40 yeast 62.8 (no result: PrPC TRFRET)
CCNC(=S)NN=Cc1cn(Cc2ccc(F)cc2)c2ccccc12	none (no result: PrP 5UTR inh, MazEF act, PfHsp40 yeast, PrPC TRFRET)
CCOC(=O)c1c(N2C(=O)CC(Sc3ccccc3C(=O)O)C2=O)sc2c1CCCC2 (stereo not given)	PfHsp40 yeast 41
C/C(=N\NC(=S)NCCc1ccccc1)c1ccc(C)cc1	PfHsp40 yeast 30.3 (no result: PriA SSB inh)
C/C=C/c1ccc(OCC(O)CN2CCN(c3cccc(Cl)c3)CC2)c(OC)c1 (stereo not given)	PriA SSB inh 36 (no result: PrP 5UTR inh, MazEF act, PfHsp40 yeast, PrPC TRFRET)
CCOC(=O)[C@]12Cc3ccc(C)cc3[C@H]1N(C1CCCCC1)C(=O)c1ccccc12	PrPC TRFRET 33 (no result: PriA SSB inh, PrP 5UTR inh, MazEF act, PfHsp40 yeast)
Oc1cc(F)cc2cccnc12	none (no result: PrP 5UTR inh, MazEF act, PfHsp40 yeast, PrPC TRFRET)
COc1ccc(-n2cc3c(-c4cccc(Br)c4)nnc(C)c3n2)cc1	MazEF act 52
O=C(O)c1ccc(CSc2nnc(-c3ccncc3)n2CC2CCCO2)cc1 (stereo not given)	none
Cn1c(-c2c(N)n(C3CCCC3)c3nc4ccccc4nc23)nc2ccccc21	PfHsp40 yeast 490
